Where “and” joins values, the source holds several entries; their conditions need not be identical. Equal entries are not always repeated. This is part of a sample that, as a whole, favours compounds with a hit. Of some 83,000 tested, about 20% had one in any assay.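 In brief: 96-well plates, 48 h treatment, single concentration, percent growth endpoint.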 Values without a mark were called inactive. Calls of active or inactive are those of the source. Rule for the calls: active = growth percent below 10; inactive = the rest.
Key:
Assay in all cases: NCI-60 one-dose screen, 48 h (100 = growth as untreated, 0 = no growth, -100 = all killed)
Conditions in all cases: 10 µM unless noted
NCI-H23 lung = system: NCI-H23 lung
NCI-H226 lung = system: NCI-H226 lung
NCI-H322M lung = system: NCI-H322M lung
HOP-62 NSCLC = system: HOP-62 NSCLC
NCI-H460 lung = system: NCI-H460 lung
HOP-92 NSCLC = system: HOP-92 NSCLC
NCI-H522 lung = system: NCI-H522 lung
A549/ATCC NSCLC = system: A549/ATCC NSCLC
786-0 renal = system: 786-0 renal
COLO 205 colon = system: COLO 205 colon
DU-145 prostate = system: DU-145 prostate
K-562 leukemia = system: K-562 leukemia
MALME-3M melanoma = system: MALME-3M melanoma
MDA-MB-231 breast = system: MDA-MB-231 breast
RXF 393 renal = system: RXF 393 renal
SF-268 CNS = system: SF-268 CNS
SF-295 CNS = system: SF-295 CNS
SF-539 CNS = system: SF-539 CNS
UACC-257 melanoma = system: UACC-257 melanoma
M14 melanoma = system: M14 melanoma

Row | Compound | growth (NCI-H23 lung) | growth (NCI-H226 lung) | growth (NCI-H322M lung) | growth (HOP-62 NSCLC) | growth (NCI-H460 lung) | growth (HOP-92 NSCLC) | growth (NCI-H522 lung) | growth (A549/ATCC NSCLC) | growth (786-0 renal) | growth (COLO 205 colon) | growth (DU-145 prostate) | growth (K-562 leukemia) | growth (MALME-3M melanoma) | growth (MDA-MB-231 breast) | growth (RXF 393 renal) | growth (SF-268 CNS) | growth (SF-295 CNS) | growth (SF-539 CNS) | growth (UACC-257 melanoma) | growth (M14 melanoma)
1 | CC[C@H](CC[C@@H](C)[C@H]1CC[C@H]2[C@@H]3CC[C@H]4C[C@]5(CC[C@]4(C)[C@H]3CC[C@]12C)OO[C@](C)(C(F)(F)F)O5)C(C)C | 92.3% | 89.7% | 91.5% | 81.7% | 95.1% | 87.4% | 92.8% | 95.3% | 97% | 96.4% | 97.2% | 93.9% | 86% | 94.5% | 106% | 87.4% | 94.6% | 97.8% | 95.3% | 97.1%
2 | C[C@]12CC[C@H](O)C[C@@H]1CC[C@@H]1[C@@H]2CC[C@]2(C)OC(=O)CC[C@@H]12 | 108% | 102% | 87.2% | 97.3% | 109% | 91.1% | 81.2% | 72.8% | 88.7% | 72.5% | 107% | 118% | 82.7% | 91.1% | 117% | 98.7% | 93.9% | 95.9% | 73.7% | 100%
3 | Oc1ccccc1C=NCCN=Cc1ccccc1O | 99.8% | 99.5% | 97.5% | 96.9% | 107% | 99.6% | 92.3% | 98.7% | 106% | 118% | 108% | 112% | 113% | 101% | 109% | 97% | 101% | 106% | 96.4% | 102%
4 | CCC1CCC(=O)O1 (stereo not given) | 110% and 111% | 97.4% and 110% | 102% and 104% | 96.9% and 115% | 103% and 110% | 123% | 85.1% and 105% | 112% and 105% | 98.1% and 107% | 104% and 125% | 112% and 116% | 110% and 119% | 98.2% and 116% | 106% and 112% | 101% and 124% | 106% and 110% | 119% | 98.7% and 106% | 105% | 107% and 114%
5 | CC[C@H](C)[C@H](NC(=O)[C@H]1CCCCN1C)C(=O)N(C)[C@H](C[C@@H](OC(C)=O)c1nc(C(=O)N[C@@H](Cc2ccccc2)C[C@H](C)C(=O)O)cs1)C(C)C | 25.9% | 11.6% | 51.5% | 12.2% | 11% | 14.8% | -47.1% (active) | 10.2% | 15.6% | -80.3% (active) | 4.56% (active) | 7.63% (active) | 55.2% | 28.2% | 35.3% | 34.2% | 8.04% (active) | -10.5% (active) | 49.3% | 8.87% (active)
6 | CCOC(=O)P(=O)(OCC)OCC | 112% | 106% | 82.6% | 109% | 116% | 94.9% | 85.7% | 101% | 113% | 112% | 115% | 121% | 122% | 110% | 115% | 104% | 126% | 106% | 102% | 116%
7 | CC(C)COC(=O)Cc1ccccc1 | 106% | 99.4% | 104% | 101% | 109% | 95.1% | 99% | 105% | 104% | 106% | 115% | 109% | 94.4% | 120% | 102% | 104% | 111% | 97.5% | 104% | 103%
8 | O=C(NCCCN1CC1)Nc1cccc2ccccc12 | 104% and 92.7% | 102% and 92.4% | 116% and 102% | 48.9% and 87.9% | 109% and 91% | 90.5% | 108% and 79.1% | 97.3% and 91.6% | 108% and 103% | 106% and 103% | 104% and 102% | 86.4% | 75.8% and 104% | 94.3% and 105% | 108% and 107% | 83.5% and 96.9% | 114% and 88.2% | 93.7% and 113% | 96.9% and 94.2% | 99.6% and 98.8%
9 | O=C(CBr)OCCOC(=O)CBr | 84.7% | 109% | 97.7% | 109% | 95% | 114% | -74.6% (active) | 92.8% | 24.4% | 104% | 84.2% | 62.5% | 76.3% | 80.6% | -7.57% (active) | 89.9% | 104% | 112% | 83.1% | 81%
10 | COc1ccc(C(C#N)C(C)=O)cc1 (stereo not given) | 97.9% | 99.9% | 135% | 98.8% | 102% | 111% | 82.5% | 101% | 107% | 106% | 92.6% | 104% | 108% | 116% | 111% | 88.9% | 107% | 103% | 93% | 101%
11 | CC1=CC(=Nc2ccc(N(CCCl)CCCl)cc2)C=C(C)C1=O | 23% | 44.5% | 79.2% | 36.5% | 7.26% (active) | -30.7% (active) | -87.2% (active) | 38.4% | 21% | 39.5% | -39.4% (active) | 17.4% | 8.43% (active) | 40.8% | -80.3% (active) | -9.09% (active) | 14.9% | 4.45% (active) | 19.3% | 29.5%
12 | CO[C@@H]([CH2][Hg][O]C(=O)c1ccccc1)[C@@H]([CH2][Hg][O]C(=O)c1ccccc1)OC | 102% | 93.2% | 105% | 81.8% | 103% | 114% | -53.9% (active) | 95.6% | 101% | 84.8% | 91.4% | 30.1% | 35.6% | 88.9% | 114% | 102% | 106% | 102% | 90.7% | 79.5%
13 | Cn1cc(C(=O)C[n+]2ccccc2)c2ccccc21 | 91.7% | 99.1% | 104% | 95.6% | 107% | 92.1% | 96.9% | 102% | 97.4% | 101% | 109% | 106% | 96.7% | 100% | 99.6% | 94.7% | 102% | 89.6% | 111% | 99.2%
